The results in this text go back to PubChem BioAssay AID504832 (National Center for Advancing Translational Sciences (NCATS), 2011).

Among all 310,000 compounds or so, about 18,000 (5.8%) were called active. Inconclusive results (about 22%) are left out. What follows is part of a selection rich in actives, with near analogues and random picks from the rest. Values without a mark were called inactive. The call rests on the fitted dose curve; in most records, active means well fitted inhibition curve with a large enough effect; inconclusive means small, poorly fitted or top-dose-only effect, or another doubt; inactive means no such curve, though single readings can be large or run the other way.
On the % scale 0 is the no-effect control and ±100 the full control effect; potency means the concentration at half of the fitted maximal effect.

The experiment in a line: Primary qHTS for delayed death inhibitors of the malarial parasite plastid, 48 hour incubation. The settings on record: P. falciparum luciferase growth in erythrocytes; series mostly up to 28.7 µM; activity change, negative = inhibition: at the top concentration. The essentials: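 In quantitative HTS format, infected erythrocytes bearing luciferase-reporter parasites were treated for a single generation at 37 C. Luminescence after adding detection reagent served as the growth measure.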
For the compound `O=C(Nc1ccc2c(c1)CCC2)c1cccc(S(=O)(=O)Nc2ccccc2Cl)c1`, the “activity change, negative = inhibition” value was -1.32%.
Take `N#Cc1cc([N+](=O)[O-])ccc1NCC1CCCO1` (stereo not given): the “activity change, negative = inhibition” value was -12.1%.
In the case of `CC(C)CCn1c(=O)c2c(nc3n2CCCN3Cc2ccccc2)n(C)c1=O`, the Potency is 9.28 µM (active).
`CN(Cc1ccccc1)C(=O)c1cccc(C(=O)N(C)Cc2ccccc2)c1`: the “activity change, negative = inhibition” value is 4.36%.
On the same count and under the same terms, for `CCc1ccc(N(C(=O)c2csnn2)C(C(=O)NC2CCCCC2)c2ccncc2)cc1` (stereo not given) the value was -0.523%.
Consider `COc1ccccc1N(C)S(=O)(=O)c1ccc(Cl)c(C(=O)Nc2ccncc2)c1`, for which the Potency is 8.28 µM (active).
For the compound `Cc1ccc(S(=O)(=O)N2CCOCC2)cc1C(=O)NC(=S)N(Cc1ccccc1)C(C)C`, the “activity change, negative = inhibition” value was -2.96%.
Turning to `CCOc1cccc(NC(=O)C2CCCN(S(=O)(=O)c3ccc(OC)cc3)C2)c1` (stereo not given), the Potency is 4.65 µM (active).
Turning to `CC(C)C[C@H](CO)Nc1nc(N(C)c2cccc(Cl)c2)c2ncn(C(C)C)c2n1`, the Potency was 13.1 µM (active).
In the case of `CCN1CCN(c2ccc(S(=O)(=O)N3CCCCC3)cc2NC(=O)c2cccc(NC(C)=O)c2)CC1`, the Potency is 13.1 µM (active).
In the case of `COc1ccc(CN(C)C(=O)Cc2ccsc2)c(OC)c1OC`, the Potency was 13.1 µM (active).
Regarding `COc1cc(/C=N/NC(=O)c2ccc(N3CCCC3=O)cc2)ccc1O`, the “activity change, negative = inhibition” value is 45.3%.
On to `CCOc1ccc(NC(=O)CC(Cc2ccc(Cl)cc2)C(=O)O)cc1` (stereo not given), for which the “activity change, negative = inhibition” value is 31.6%.
Consider `O=C(NC(Nc1nc2ccc([N+](=O)[O-])cc2s1)(C(F)(F)F)C(F)(F)F)c1ccccc1`, for which the Potency is 1.65 µM (active).
In the case of `COc1ccc(F)cc1S(=O)(=O)NCC(c1ccc2c(c1)OCO2)N1CCN(C)CC1` (stereo not given), the “activity change, negative = inhibition” value was 0.254%.
Consider `CCOC(=O)c1c(-c2ccc(C)cc2)csc1/N=C(\C)C1=C(O)c2ccccc2C1=O`, for which the “activity change, negative = inhibition” value is -24.3%.
Consider `O=c1oc(/C=C/c2ccccc2)nc2ccccc12`, for which the “activity change, negative = inhibition” value was -17.6%.
As to `Cc1ccc(NC(=O)Nc2ccccc2)c(Br)c1`, the “activity change, negative = inhibition” value is 212%.
Consider `CCOc1ccc(C(=O)NCC(=O)N2CCN(c3ccc(C(F)(F)F)cn3)CC2)cc1`, for which the “activity change, negative = inhibition” value is -12.7%.
Regarding `Cc1cc(C)n(CCNS(=O)(=O)c2ccc(Cl)cc2)n1`, the “activity change, negative = inhibition” value was -7.98%.
For `Cc1ccc(Cc2nnc(SCC(=O)Nc3ccc(C)cc3C)[nH]c2=O)cc1`, the “activity change, negative = inhibition” value is 10.8%.
As for `Cc1cc(SCc2c(F)cccc2Cl)nc(=O)[nH]1`, the “activity change, negative = inhibition” value is -16.1%.
Regarding `COc1cc(C2C(C#N)=C(C)NC3=C2C(=O)CC(C)(C)C3)ccc1O` (stereo not given), the Potency was 10.4 µM (active).
Take `CCN(Cc1ccccc1)S(=O)(=O)c1cc2c3c(c1)CCN3C(=O)CC2`: the “activity change, negative = inhibition” value is -3.66%.
Still for that read-out and setting: for `CN(CC(=O)Nc1cccc(F)c1)C(=O)CC1CCCC1` the value was -5.39%; for `C/C(=N/NC(=O)CN1CCN(S(=O)(=O)c2ccc(Br)cc2)CC1)c1ccncc1`, 0%; for `Cc1ccc(-c2ccnc3[nH]n(-c4ccccc4)c(=O)c23)cc1`, 35.7%.
`CN(C(=O)CC1C(=O)NCCN1Cc1ccc2ccccc2c1)C1CCOCC1` (stereo not given): the “activity change, negative = inhibition” value was -7.75%.
With `C=CCCN(Cc1ccccc1)S(=O)(=O)c1ccccc1Br`, the “activity change, negative = inhibition” value was 1.07%.
For `Cc1ccc(S(=O)(=O)N(Cc2ccc(Cl)cc2)c2ccccc2C(=O)NCc2cccnc2)cc1`, the Potency was 13.1 µM (active).
`CC(C)(CNCC(O)c1ccccc1)N1CCOCC1` (stereo not given): the “activity change, negative = inhibition” value is 42.7%.
On the same count and under the same terms, for `Cc1ccc(NC(=O)NC2CCCCC2)cc1S(=O)(=O)N1CCOCC1` the value was -7.23%.
As for `Cc1[nH]c2ccccc2c1CCN(Cc1cccs1)C(=S)NC(C)(C)C`, the “activity change, negative = inhibition” value is -11.3%.
As for `O=C(COC(=O)c1ccc(F)cc1)Nc1nc2ccc([N+](=O)[O-])cc2s1`, the “activity change, negative = inhibition” value is -18.4%.
Take `COc1ccc(CCN=C2SCC(=O)N2Cc2ccccc2)cc1OC`: the “activity change, negative = inhibition” value was -10.1%.
Turning to `O=C(COC(=O)c1ccc([N+](=O)[O-])cc1Cl)NC(=O)c1ccccc1`, the “activity change, negative = inhibition” value is 7.05%.
In the case of `COc1ccc(C(=O)NC2CC2)cc1OC1CCN(C/C=C/c2ccccc2)CC1`, the “activity change, negative = inhibition” value is -28.2%.
Turning to `COc1cccc(C(=O)N2CCC(n3nccc3NC(=O)C3CCOC3)CC2)c1` (stereo not given), the “activity change, negative = inhibition” value is 1.74%.
Take `CCn1c(SCC(=O)NCc2ccco2)nnc1-c1ccc(N)cc1`: the “activity change, negative = inhibition” value was 19.4%.
As to `O=C(NCc1ccccc1)c1onc(CSc2nc3ccccc3[nH]2)c1C(=O)NCc1ccccc1`, the Potency was 1.17 µM (active).
Regarding `CN(CC(=O)Nc1ccc(F)c(F)c1F)C(=O)Cn1cnc2c1c(=O)n(C)c(=O)n2C`, the “activity change, negative = inhibition” value was 4.25%.
On to `CC(CCc1ccccc1)NC(=O)c1cnc(Cl)c(Cl)c1` (stereo not given), for which the “activity change, negative = inhibition” value was 5.45%.
On to `O=C(NCCC1=CCCCC1)c1ccc(-n2cncn2)cc1`, for which the “activity change, negative = inhibition” value was 221%.
For `CCC1=C(OC(=O)N(CC)CC)N2C(=O)OC(=NCCc3c[nH]c4ccccc34)[C@]2(C)[C@H]2C1=CC[C@H]1C(=O)N(CC)C(=O)[C@H]12`, the Potency is 9.28 µM (active).
For the compound `Cc1nc(C)c(C(=O)N(c2ccc(C)c(C)c2)C(C(=O)NCc2ccco2)c2ccccc2)s1` (stereo not given), the Potency was 11.7 µM (active).
In the case of `O=C(OCCN1C(=O)c2ccccc2C1=O)Oc1ccccc1`, the “activity change, negative = inhibition” value is 9.7%.
Take `Cc1ccc(S(=O)(=O)NCc2ccc(C(=O)NC3CCC(C)CC3)cc2)cc1` (stereo not given): the “activity change, negative = inhibition” value is -18.1%.
Same read-out and setting: for `O=C(O)c1ccccc1-c1ccccc1C(=O)NCc1cccnc1` the value was 4.09%; for `O=c1oc2ccc(C#CC3(O)CCCCC3)cc2cc1-n1cc(-c2ccsc2)nn1`, 0%; for `CCOc1ccc(NC(=O)COC(=O)C2CCC(=O)N2)c([N+](=O)[O-])c1` (stereo not given), -2.02%.
Turning to `O=C(Nc1ccccc1N1CCN(C(=O)c2ccccc2)CC1)c1ccco1`, the “activity change, negative = inhibition” value is -14%.
Take `CCN(CC)CCn1cnc2c1c(=O)[nH]c(=O)n2Cc1ccccc1`: the “activity change, negative = inhibition” value is 11.6%.
Take `Cc1nc2sc(C(c3ccco3)N3CCOCC3)c(O)n2n1` (stereo not given): the “activity change, negative = inhibition” value was 1.8%.
On the same count and under the same terms, to `CN(CC(=O)Nc1ccccc1Cl)C(=O)c1ccccc1SCC(=O)N1CCCC1` belongs 11.3%.
Regarding `O=C(CN1CCCCCC1)Nc1ccc(Cl)cc1F`, the “activity change, negative = inhibition” value was 25.3%.
The same measure, in the same setting: for `O=C(CSc1ccc(-c2cccs2)nn1)Nc1ccccc1F` the value was 26%; for `CN(Cc1c(F)cccc1Cl)S(=O)(=O)c1cccs1`, 24.5%; for `Cc1nn(-c2ccccc2)c2c1C(c1ccc(F)cc1)C(C#N)=C(N)O2` (stereo not given), -21.9%.
The same measure, in the same setting: for `COc1cc(NS(=O)(=O)c2ccc(NC(=S)NC(=O)c3ccc(Br)cc3)cc2)ncn1` the value was 12.6%; for `COc1ccccc1C(C)NC(=O)Cc1ccsc1` (stereo not given), -12.4%.
Still for that read-out and setting: to `CCOCCn1c(-c2ccccc2)nc2ccccc21` belongs 0.39%.
For the compound `Cc1cccc(C(=O)NCC(=O)OCC(=O)N2CC3(C)CC2CC(C)(C)C3)c1` (stereo not given), the “activity change, negative = inhibition” value is -0.955%.
On to `Cc1cc(NC(=O)CCC(=O)N(Cc2ccccc2)C(C(=O)NC2CCCC2)c2ccc(C)o2)no1` (stereo not given), for which the “activity change, negative = inhibition” value is -18.2%.
As for `Cc1cc(-c2csc(N)n2)c(C)n1Cc1ccccc1`, the Potency was 11.7 µM (active).
For `Cc1ccc(NC(=O)c2c(NC(=O)CCC(=O)O)sc3c2CCCCC3)cc1`, the “activity change, negative = inhibition” value was 42.9%.
